Assay results reported in PubChem BioAssay (NCI).
This is part of a sample that, as a whole, favours compounds with a hit. Of some 83,000 tested, about 20% had one in any assay.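 Single-concentration screen, 48 h exposure, 96-well plates. Endpoint: percent growth. Below 10 = active.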 Activity calls are given as the source filed them.

Assays:
Experiment in all cases: NCI-60 one-dose screen, 48 h (100 = growth as untreated, 0 = no growth, -100 = all killed)
[1] = tested on: NCI-H23 lung; settings: 10 µM unless noted
[2] = tested on: NCI-H226 lung; settings: 10 µM unless noted
[3] = tested on: NCI-H322M lung; settings: 10 µM unless noted
[4] = tested on: HOP-62 NSCLC; settings: 10 µM unless noted
[5] = tested on: NCI-H460 lung; settings: 10 µM unless noted
[6] = tested on: HOP-92 NSCLC; settings: 10 µM unless noted
[7] = tested on: A549/ATCC NSCLC; settings: 10 µM unless noted
[8] = tested on: 786-0 renal; settings: 10 µM unless noted
[9] = tested on: COLO 205 colon; settings: 10 µM unless noted
[10] = tested on: DU-145 prostate; settings: 10 µM unless noted
[11] = tested on: K-562 leukemia; settings: 10 µM unless noted
[12] = tested on: MALME-3M melanoma; settings: 10 µM unless noted
[13] = tested on: MDA-MB-231 breast; settings: 10 µM unless noted
[14] = tested on: RXF 393 renal; settings: 10 µM unless noted
[15] = tested on: SF-268 CNS; settings: 10 µM unless noted
[16] = tested on: SF-295 CNS; settings: 10 µM unless noted
[17] = tested on: SF-539 CNS; settings: 10 µM unless noted
[18] = tested on: UACC-257 melanoma; settings: 10 µM unless noted
[19] = tested on: M14 melanoma; settings: 10 µM unless noted
[20] = tested on: NCI-H522 lung; settings: 10 µM

Measured: growth

O=C1C=CC(=O)N1c1ccccc1N1C(=O)C=CC1=O
inactive: [1] 115% | [2] 101% | [3] 122% | [4] 94.5% | [5] 111% | [6] 82.8% | [7] 121% | [8] 110% | [9] 57.7% | [10] 110% | [11] 50.2% | [12] 144% | [13] 92.6% | [14] 111% | [15] 97.7% | [16] 125% | [17] 100% | [18] 115% | [19] 110%

CCOC1Oc2ccccc2C(=O)/C1=N/c1nccs1 (stereo not drawn)
inactive: [1] 95.2% | [2] 84% | [3] 99.7% | [4] 92.7% | [5] 106% | [7] 111% | [8] 100% | [9] 95.1% | [10] 101% | [11] 84.9% | [12] 51.9% | [13] 78.1% | [14] 102% | [15] 76.9% | [16] 93.5% | [17] 93.9% | [18] 112%
active: [6] -23.6%

CCOC(=O)c1cc2oc(/C=C/c3cc(=O)c4cc(Cl)ccc4o3)cc2[nH]1
inactive: [1] 98.6% | [2] 76.9% | [3] 108% | [4] 99.6% | [5] 88.9% | [7] 99% | [8] 97.7% | [9] 93.9% | [10] 65.4% | [11] 88.9% | [13] 78.9% | [14] 58% | [15] 73% | [16] 109% | [17] 70% | [18] 101%
active: [6] -17.9% | [12] -14.5%

COc1ccc2c(c1)[n+](=O)c(C(=O)/C=C/c1cc(OC)c(OC)c(OC)c1)c(C)n2[O-]
inactive: [1] 65.9% | [2] 79.1% | [3] 81.3% | [4] 101% | [5] 44.7% | [6] 63.7% | [7] 74.1% | [8] 70.9% | [9] 58.9% | [10] 47.6% | [11] 35.4% | [12] 91.8% | [13] 67.9% | [14] 48.6% | [15] 56.3% | [16] 87.5% | [17] 81.9% | [18] 80.5% | [19] 80.1%

COc1cc(-c2nc3sc4c(c3c(=O)[nH]2)CCCCCC4)cc(OC)c1OC
active: [5] 8.85% | [9] -24.2% | [11] 5.92% | [13] 7.21% | [14] 0.561% | [17] -5.36%
inactive: [1] 22.3% | [2] 60.9% | [3] 39% | [4] 29.6% | [6] 42.7% | [7] 25.8% | [8] 40.7% | [10] 12.1% | [12] 25.6% | [15] 27.2% | [16] 13.7% | [18] 63.7% | [19] 23.1%

Cc1cc(C)nc(NS(=O)(=O)c2ccc(Nc3nc4nc(SCc5ccccc5)nc(-c5ccc(O)cc5)c4c(=O)[nH]3)cc2)n1
active: [6] -9.71%
inactive: [1] 106% | [2] 93.8% | [3] 111% | [4] 93.4% | [5] 107% | [7] 98% | [8] 97% | [9] 103% | [10] 136% | [11] 84.2% | [12] 67.7% | [13] 93.8% | [14] 78.6% | [15] 84% | [16] 83.3% | [17] 98.9% | [18] 113%

COc1ccc(C2=NN(C(C)=O)C(c3cccc(Nc4ccnc5cc(Cl)ccc45)c3)C2)cc1 (stereo not drawn)
inactive: [1] 60.7% | [2] 74.5% | [3] 63.9% | [4] 38% | [5] 64.9% | [6] 32.7% | [7] 45.5% | [8] 58.6% | [9] 19.1% | [10] 62.3% | [11] 18.3% | [12] 65.8% | [13] 63% | [14] 51.1% | [15] 48.2% | [16] 52.5% | [17] 72.7% | [18] 49.2% | [19] 40.2%

O=c1oc2c(cc1-c1ccc([N+](=O)[O-])cc1)C(O)Oc1ccccc1-2 (stereo not drawn)
inactive: [1] 89.3% | [2] 101% | [3] 107% | [4] 98.1% | [5] 97.2% | [7] 78.7% | [8] 98% | [9] 93.5% | [10] 142% | [11] 76.8% | [12] 77.6% | [13] 114% | [14] 49.1% | [15] 94.7% | [16] 67.9% | [17] 93.8% | [18] 89.3%
active: [6] -13.6%

CN(C)c1ccc(-c2nc3ncc(Br)cc3o2)cc1
inactive: [1] 87.5% | [2] 97.9% | [3] 90.2% | [4] 91.9% | [5] 109% | [6] 61.8% | [7] 103% | [8] 86.5% | [9] 81.3% | [10] 99.8% | [11] 81.5% | [12] 118% | [13] 90.2% | [14] 83.8% | [15] 114% | [16] 109% | [17] 91.4% | [18] 104% | [19] 97.6%

Cc1cc(C(=O)Nc2ccc3cc(CN4CCOCC4)ccc3n2)c(C)n1-c1ccccc1
inactive: [1] 12.7% | [2] 21.9% | [3] 94.2% | [4] 36% | [5] 59.3% | [6] 51.7% | [7] 28% | [8] 56.7% | [9] 40.5% | [10] 70.2% | [11] 27% | [12] 11.4% | [13] 70.9% | [14] 96.3% | [15] 77% | [16] 11.7% | [17] 59.1% | [19] 13.5%
active: [18] -12.7%

C=C1CCC2C(C)(COC(=O)CC)C(OC(=O)CC)CCC2(C)C1C/C=C1/C(=O)OCC1OC(=O)CC (stereo not drawn)
inactive: [1] 57.4% | [3] 75.6% | [5] 79.6% | [7] 46.1% | [10] 28.9% | [15] 39.4% | [16] 56.7%
active: [2] -18.3% | [4] -17.7% | [6] -9.73% | [8] -97.4% | [9] -28.1% | [11] 2.81% | [12] 2.98% | [13] -29.6% | [14] -97.5% | [17] -64.3% | [18] 0.936% | [19] -76.8%

Cc1ccc2c(c1)C(=O)/C(=C\Nc1ccc(C(N)=O)cc1)C(O)O2 (stereo not drawn)
inactive: [1] 114% | [2] 154% | [3] 95.8% | [4] 88.3% | [5] 111% | [7] 114% | [8] 110% | [9] 108% | [10] 107% | [11] 97.7% | [12] 86.7% | [13] 83.1% | [14] 111% | [15] 82.8% | [16] 94% | [17] 99.8% | [18] 118%
active: [6] -17.9%

CCCCCCCCCCOC(C)=O
inactive: [1] 113% | [2] 98.6% | [3] 107% | [4] 108% | [5] 110% | [6] 89.3% | [7] 106% | [8] 114% | [9] 116% | [10] 112% | [11] 107% | [12] 108% | [13] 107% | [14] 112% | [15] 106% | [16] 80% | [17] 96.1% | [18] 94% | [19] 106%

CC(=O)Nc1cc(C(c2ccccc2)c2ccccc2)cc(C(c2ccccc2)c2ccccc2)c1C
inactive: [1] 60% | [2] 55.6% | [3] 81.7% | [5] 55.4% | [6] 41.4% | [20] 45.6% | [8] 63.6% | [9] 64.3% | [11] 35.3% | [12] 75.2% | [13] 69.8% | [15] 53.5% | [16] 54.9% | [17] 77.3% | [18] 64.8% | [19] 79.2%
active: [4] 8.81%

CC1CN(C2CCCCC2)C(=O)NC1=O (stereo not drawn)
inactive: [1] 114% | [2] 101% | [3] 80.5% | [4] 108% | [5] 114% | [6] 92% | [7] 104% | [8] 110% | [9] 101% | [10] 113% | [11] 103% | [12] 108% | [13] 104% | [14] 110% | [15] 105% | [16] 108% | [17] 106% | [18] 109% | [19] 99.3%

COc1ccc(OC)c(CCn2cncc2-c2c[nH]c3cc(Br)ccc23)c1
inactive: [1] 30.1% | [2] 41.5% | [3] 87.1% | [4] 38% | [5] 36.7% | [6] 20.6% | [7] 31.2% | [8] 59.5% | [10] 63.3% | [12] 37.7% | [13] 48.7% | [14] 51.9% | [15] 45.6% | [16] 18.4% | [17] 56.3% | [18] 29.9% | [19] 26.4%
active: [9] 7.59% | [11] 7.3%

COc1ccc2c(c1)sc1nc(-c3ccc(Br)cc3)cn12
inactive: [1] 100% | [2] 101% | [3] 99.8% | [4] 108% | [5] 117% | [6] 101% | [7] 95% | [8] 98% | [9] 129% | [10] 115% | [11] 90.9% | [12] 109% | [13] 89.6% | [14] 109% | [15] 118% | [16] 89.2% | [17] 105% | [18] 101% | [19] 103%

Nc1nc(Nc2ccccc2SSc2ccccc2Nc2nc(N)nc(C(Cl)(Cl)Cl)n2)nc(C(Cl)(Cl)Cl)n1
inactive: [1] 54% | [2] 64.6% | [3] 75.3% | [5] 69.6% | [6] 131% | [8] 70% | [9] 114% | [10] 82.3% | [11] 52.8% | [12] 75% | [13] 44.1% | [14] 67.2% | [15] 50.5% | [16] 27.4% | [17] 84.3% | [18] 100% | [19] 67%
active: [4] -34% | [7] -42.5%

COc1ccc(-c2nc3sc4c(c3c(=O)[nH]2)CCCCCC4)cc1
active: [12] 8.18%
inactive: [1] 80.7% | [2] 86.5% | [3] 74.4% | [4] 36.2% | [5] 33.2% | [6] 73.2% | [7] 50.3% | [8] 80.1% | [9] 35.4% | [10] 66.6% | [11] 17.8% | [13] 52.6% | [14] 28.4% | [15] 48.6% | [16] 43.6% | [17] 65.1% | [18] 64% | [19] 33.7%

CCOC(=O)OCC(=O)[C@@]1(O)CC[C@H]2[C@@H]3CCC4=CC(=O)CC[C@]4(C)[C@H]3[C@@H](O)C[C@@]21C
inactive: [1] 111% | [2] 70.1% | [3] 99.2% | [4] 98.5% | [5] 102% | [6] 72.5% | [7] 74.2% | [8] 108% | [9] 104% | [10] 101% | [11] 111% | [12] 75.7% | [13] 98.2% | [14] 127% | [15] 94% | [16] 129% | [17] 91.3% | [18] 93.4% | [19] 90.7%
